This is an account of results in PubChem BioAssay.

Calls of active or inactive are those of the source.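 The calls were made as follows, unless noted: active = inhibition above 20% together with a positive visual image hit; inconclusive = visual image hit but inhibition not above 20%; inactive = no visual image hit.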

A short description of assay [1]: inhibitors of TNFa-induced NFkB p65 translocation, primary screen, imaging, HUVEC, MLSMR starter and 10KST1 sets (AID 438).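 Also: compound added about 3h40 before a 20 min TNFalpha stimulation.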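 As to inhibition: signal is the nuclear over cytoplasmic p65 intensity ratio per well.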 The conditions noted are these: HUVEC TNFa-induced p65 nuclear translocation; cell count: measured here: nuclei count (cytotoxicity indicator), at 2.08 µM; inhibition: at 2 µM, stronger effect = higher value, 0% TNFa-plus-vehicle, 100% no-TNFa wells.
Assay [2] is described as follows: reduction of polyQ htt aggregates in cells – imaging, exon1htt(103Q)mCFP cells, high-content imaging, primary screen (AID 483;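 active = visual image review flags a hit and inhibition of aggregation exceeds 20%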;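 also: compound exposure lasted 3 days before fixation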;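 as to nuclei count: percent of the per-plate median nuclei count of sample wells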). The settings on record: exon1htt(103Q)mCFP cell line, aggregate imaging, at 2 µM; inhibition of aggregation: stronger effect = higher value; nuclei count: measured here: cell count, toxicity.
The nature of assay [3]: endothelial E-selectin expression blockers – imaging, HUVEC, immunofluorescence, MLSMR starter and 10KST1 sets, primary screen (AID 487;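 active = visually confirmed hit in the image check and inhibition above 20%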;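 as to inhibition: signal is fraction of cell area covered by stained E-selectin grains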;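 as to nuclei count: 100% = median nuclei count of all wells on the same plate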). The conditions noted are these: HUVEC TNFalpha-induced E-selectin immunofluorescence imaging, at 2 µM; inhibition: stronger effect = higher value; nuclei count: measured here: cell number, toxicity.
The target of assay [4] is Voltage-gated potassium channel subunit beta-2 (Rattus norvegicus) (UniProt P62483). The experiment in a line: inhibitors of rat Kvbeta2 reductase activity – biochemical, NADPH fluorescence, primary screen (AID 622;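 active = fluorescence slope higher than the sample average by over 3 SD, cut at about -0.22 in these data, passing the limit was not always enough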;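 also: slope of raw intensity against log time taken from 70 to 1610 s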). The conditions noted are these: recombinant KvBeta, 4-cyanobenzaldehyde reduction, at 10 µM, stronger effect = higher value.
Sequence of Voltage-gated potassium channel subunit beta-2 (Rattus norvegicus) (P62483 whole entry, looked up): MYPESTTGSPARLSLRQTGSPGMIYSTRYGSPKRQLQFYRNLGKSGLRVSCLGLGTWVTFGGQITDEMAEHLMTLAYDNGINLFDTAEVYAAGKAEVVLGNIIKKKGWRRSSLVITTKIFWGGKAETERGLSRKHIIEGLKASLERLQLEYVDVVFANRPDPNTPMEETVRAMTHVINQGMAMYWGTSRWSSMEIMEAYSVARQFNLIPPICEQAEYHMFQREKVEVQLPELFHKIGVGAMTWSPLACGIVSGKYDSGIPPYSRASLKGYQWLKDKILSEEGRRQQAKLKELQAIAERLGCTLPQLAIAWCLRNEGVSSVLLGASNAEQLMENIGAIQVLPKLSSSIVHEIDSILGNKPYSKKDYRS
Assay [5] has the same target. The experiment in a line: enhancers of rat Kvbeta2 NADPH turnover – biochemical, NADPH fluorescence, primary screen (AID 623;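 active = NADPH fluorescence slope more negative than the mean of all samples by about 3 SD, 99.7% confidence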;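 also: fluorescence intensity change per second fitted from 20 to 320 s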). The conditions noted are these: Recombinant KvBeta, NADPH fluorescence decrease slope, 10 min; at 10 µM; stronger effect = lower value.
For assay [6], the target named is Alpha-2C adrenergic receptor (Homo sapiens) (UniProt P18825). The assay is described as follows: compounds altering alpha2C-coupled GIRK flux – cell-based, HEK293 alpha2C/GIRK1/2, thallium flux, primary screen (AID 624;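 active = fluorescence slope after compound addition differing from the mean of all screened samples at 99.7% confidence, in either direction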;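 also: slope of fluorescence ratio to pre-addition baseline per second over 15 to 24 s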). The conditions noted are these: thallium flux BTC fluorescence, at 10 µM, actives lie on both sides.
Sequence of Alpha-2C adrenergic receptor (Homo sapiens) (P18825 whole entry, looked up): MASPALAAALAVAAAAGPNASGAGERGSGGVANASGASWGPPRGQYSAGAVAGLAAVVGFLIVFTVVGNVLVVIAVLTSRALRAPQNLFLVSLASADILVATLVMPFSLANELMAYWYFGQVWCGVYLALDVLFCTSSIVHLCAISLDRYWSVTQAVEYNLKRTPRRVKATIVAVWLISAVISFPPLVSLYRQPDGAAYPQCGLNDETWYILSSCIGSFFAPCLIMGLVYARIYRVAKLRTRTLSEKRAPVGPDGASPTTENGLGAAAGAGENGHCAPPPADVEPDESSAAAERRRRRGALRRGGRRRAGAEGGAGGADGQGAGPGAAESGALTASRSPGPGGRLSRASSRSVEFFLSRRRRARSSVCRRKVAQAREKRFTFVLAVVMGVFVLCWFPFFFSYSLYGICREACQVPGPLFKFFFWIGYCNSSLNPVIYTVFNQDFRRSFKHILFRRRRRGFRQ
Assay [7] can be described thus: blockers of RIG-like receptor reporter activation – cell-based, Sendai virus stimulus, luciferase, 10K MLSCN set, TLR/RLR signaling modifier project, primary screen (AID 602276;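 active = inhibition at or above 50% at 10 µM; inactive = inhibition below 50%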;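 also: firefly luciferase from ISG56 promoter only with Renilla not read in this screen; 0% = Sendai virus plus DMSO and 100% = medium plus DMSO without virus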). The settings on record: HEK293 RL24 IRF3 luciferase reporter, at 10 µM, stronger effect = higher value. Background: In a reporter assay the amount or activity of a reporter protein is the signal.
A short description of assay [8]: TLR3 IRF3 reporter activation blockers – cell-based, poly I:C stimulus, luciferase, 10K MLSCN set, primary screen (AID 602277;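 active = inhibition of the reporter signal at or above 50%; inactive = inhibition below 50%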). The conditions noted are these: HEK293-TLR3 RL24 IRF3 luciferase reporter, at 10 µM, stronger effect = higher value.

Take `CN1CCC(NC(=O)c2cccs2)CC1`: the cell count in assay [1] is 575. Moreover, the inhibition was 8.5% (inactive) in assay [1], -16.6% (inactive) in assay [3], 8.43% (inactive) in assay [7] and 33.8% (inactive) in assay [8]. Further, in assay [2], the inhibition of aggregation is -27.2% (inactive). In addition, the nuclei count was determined as 88.6% in assay [2] and 112% in assay [3]. Also, in assay [4], the fluorescence slope was -0.547 (inactive). In assay [5], the NADPH fluorescence slope is -5e-05 (inactive). In assay [6], the slope was 0.00687 (inactive).
On to `CC(=O)OCC1OC(c2ccccc2)C(OC(C)=O)C(OC(C)=O)C1OC(C)=O` (centres undefined), for which the cell count in assay [1] is 274. Besides, the inhibition in assay [1] was -5% (inactive); in assay [3], -26.4% (inactive); in assay [7], 6.22% (inactive); in assay [8] it was 34.3% (inactive). In assay [2], the inhibition of aggregation was 15.4% (inactive). Moreover, the nuclei count in assay [2] is 59.7%; in assay [3], 106%. Besides, the fluorescence slope in assay [4] is -0.351 (inactive). In addition, the NADPH fluorescence slope in assay [5] is -2.1e-05 (inactive). In addition, in assay [6], the slope was 0.00646 (inactive).
On to `CCOc1ccc(-c2nnn(CCC(=O)O)n2)cc1OC`, for which the cell count in assay [1] stood at 429. The inhibition in assay [1] is 6.5% (inactive); in assay [3], -108% (inactive); in assay [7], 18.1% (inactive); in assay [8], 9.91% (inactive). The inhibition of aggregation in assay [2] was 15.2% (inactive). Also, the nuclei count in assay [2] came to 64.5%; in assay [3], 118%. In addition, the fluorescence slope in assay [4] is -0.612 (inactive). For the same molecule, the NADPH fluorescence slope in assay [5] is 1.3e-05 (inactive). Further, the slope in assay [6] was 0.00471 (inactive).
As for `CN(CCc1ccccn1)C(=O)CCNC(=O)Cn1cnc2ccccc2c1=O`, the cell count in assay [1] turned out to be 202. The inhibition was -7.4% (inactive) in assay [1], -6.6% (inactive) in assay [3], 13.8% (inactive) in assay [7] and 14.4% (inactive) in assay [8]. Besides, the inhibition of aggregation in assay [2] was -4.7% (inactive). The nuclei count in assay [2] came out at 99.5%; in assay [3], 110%. For the same molecule, in assay [4], the fluorescence slope was -0.611 (inactive). Further, the NADPH fluorescence slope in assay [5] is 1.1e-05 (inactive). In assay [6], the slope was 0.00589 (inactive).
For the molecule `O=C(CCCn1c(=O)c2sccc2n(Cc2cc(=O)n3ccccc3n2)c1=O)NCc1ccco1`, the cell count in assay [1] stood at 729. The inhibition in assay [1] is -2.9% (inactive); in assay [3], -67.8% (inactive); in assay [7], -12.7% (inactive); in assay [8], -8.56% (inactive). For the same molecule, in assay [2], the inhibition of aggregation is -3.9% (inactive). Moreover, the values for the nuclei count in assay [2] and in assay [3] were 106% and 116%, respectively. Moreover, the fluorescence slope in assay [4] was -0.575 (inactive). For the same molecule, the NADPH fluorescence slope in assay [5] was 3.3e-07 (inactive). Moreover, in assay [6], the slope was 0.0069 (inactive).
For the molecule `Cc1ccc(S(=O)(=O)c2cc3c(=O)n4ccccc4nc3n(CC3CCCO3)c2=N)cc1C` (centres undefined), in assay [1], the cell count came out at 716. Moreover, the inhibition in assay [1] is -1.6% (inactive); in assay [3] it was 0.8% (inactive); in assay [7], 13.6% (inactive); in assay [8], 23.9% (inactive). The inhibition of aggregation in assay [2] is -3.3% (inactive). In addition, the nuclei count was 88.2% in assay [2] and 106% in assay [3]. Besides, the fluorescence slope in assay [4] is -0.439 (inactive). Moreover, the NADPH fluorescence slope in assay [5] was -3.3e-05 (inactive). Besides, the slope in assay [6] was 0.00461 (inactive).
With `Cc1sc(NC(=O)CSc2nnc(COc3ccccc3)n2C)c(C#N)c1C`, the cell count in assay [1] was found to be 602. Further, the inhibition was 2.2% (inactive) in assay [1], -77.2% (inactive) in assay [3], -3.28% (inactive) in assay [7] and -13.7% (inactive) in assay [8]. Moreover, the inhibition of aggregation in assay [2] is 15.6% (inactive). Further, the results for the nuclei count in assay [2] and in assay [3] were 93.8% and 113%, respectively. Further, in assay [4], the fluorescence slope is -0.335 (inactive). Also, the NADPH fluorescence slope in assay [5] was 5.1e-06 (inactive). Besides, in assay [6], the slope was 0.00494 (inactive).
In the case of `C/C=C/Cn1c(Br)nc2c1c(=O)[nH]c(=O)n2C`, the cell count in assay [1] is 650. The inhibition in assay [1] was 10.6% (inactive); in assay [3], 20.1% (inactive); in assay [7], 15.1% (inactive); in assay [8], 10.7% (inactive). Moreover, the inhibition of aggregation in assay [2] is -10.8% (inactive). For the same molecule, the nuclei count was 73% in assay [2] and 103% in assay [3]. For the same molecule, the fluorescence slope in assay [4] was -0.625 (inactive). Also, the NADPH fluorescence slope in assay [5] was -4.7e-05 (inactive). For the same molecule, in assay [6], the slope is 0.00443 (inactive).
Consider `CCc1ccccc1OCCCCCNCCO`, for which the cell count in assay [1] came out at 459. Moreover, the inhibition in assay [1] was 3.9% (inactive); in assay [3], 53% (inactive); in assay [7], 10.8% (inactive); in assay [8], 31.9% (inactive). Further, the inhibition of aggregation in assay [2] is 28.4% (inactive). Moreover, the nuclei count came to 87.2% in assay [2] and 85.2% in assay [3]. Besides, the fluorescence slope in assay [4] was -0.303 (inactive). In assay [5], the NADPH fluorescence slope is -1e-05 (inactive). In addition, in assay [6], the slope was 0.00576 (inactive).
As to `Cc1oc(-c2ccccc2F)nc1CS(=O)(=O)CC(=O)NCc1ccco1`, the cell count in assay [1] worked out at 753. The inhibition was -1.1% (inactive) in assay [1], -29.4% (inactive) in assay [3], 0.0639% (inactive) in assay [7] and 22.5% (inactive) in assay [8]. Moreover, the inhibition of aggregation in assay [2] was 4.5% (inactive). Also, the nuclei count in assay [2] was 102%; in assay [3] it was 107%. In assay [4], the fluorescence slope was -0.539 (inactive). Besides, the NADPH fluorescence slope in assay [5] was -1.9e-05 (inactive). Further, the slope in assay [6] is 0.00692 (inactive).
As for `Cc1ccc(NC(=O)C2CCCN(S(=O)(=O)c3cnc[nH]3)C2)c(Br)c1` (centres undefined), the cell count in assay [1] turned out to be 601. The inhibition in assay [1] is 10.1% (inactive); in assay [3] it was 12.8% (inactive); in assay [7], 3.4% (inactive); in assay [8], -7.13% (inactive). The inhibition of aggregation in assay [2] was -33.6% (inactive). Further, the nuclei count in assay [2] is 82.3%; in assay [3], 108%. In assay [4], the fluorescence slope was -0.543 (inactive). In assay [5], the NADPH fluorescence slope is -6.4e-05 (inactive). For the same molecule, the slope in assay [6] is 0.00566 (inactive).
In the case of `O=C(Nc1ccc(N2CCOCC2)c(Cl)c1)c1ccc(Br)o1`, the cell count in assay [1] was found to be 708. For the same molecule, the inhibition in assay [1] was 8.2% (inactive); in assay [3], -109% (inactive); in assay [7] it was -54.1% (inactive); in assay [8], -162% (inactive). Besides, the inhibition of aggregation in assay [2] was 4.4% (inactive). Moreover, the nuclei count in assay [2] was determined as 103%; in assay [3], 104%. For the same molecule, in assay [4], the fluorescence slope is -0.497 (inactive). In addition, the NADPH fluorescence slope in assay [5] was -0.000111 (inactive). Moreover, the slope in assay [6] was 0.00715 (inactive).
As for `COc1ccc(C)cc1S(=O)(=O)N(CC(=O)O)c1ccccc1`, the cell count in assay [1] is 343. The inhibition in assay [1] is 8.1% (inactive); in assay [3], -90.2% (inactive); in assay [7] it was 34.7% (inactive); in assay [8], 21% (inactive). For the same molecule, in assay [2], the inhibition of aggregation was -8% (inactive). In addition, the figures for the nuclei count in assay [2] and in assay [3] were 91.3% and 144%, respectively. Also, the fluorescence slope in assay [4] is -0.454 (inactive). Further, the NADPH fluorescence slope in assay [5] was 7.5e-06 (inactive). In addition, in assay [6], the slope was 0.00642 (inactive).
As for `Cc1ccc(C)c(NC(=O)c2ccc3c(c2)N(Cc2ccc(F)cc2)C(=O)CS3=O)c1` (centres undefined), the cell count in assay [1] was found to be 622. For the same molecule, the inhibition in assay [1] is 6.2% (inactive); in assay [3], 3.5% (inactive); in assay [7], 4.49% (inactive); in assay [8], 20.4% (inactive). Also, the inhibition of aggregation in assay [2] is -0.7% (inactive). Further, the results for the nuclei count in assay [2] and in assay [3] were 105% and 122%, respectively. Also, the fluorescence slope in assay [4] was -0.546 (inactive). Further, the NADPH fluorescence slope in assay [5] is -2.3e-05 (inactive). Also, the slope in assay [6] was 0.00733 (inactive).

As a reminder, the inhibition is the drop in the measured response relative to a control, in per cent.
